Bioassay records from PubChem.
A selection: hits, their analogues and other compounds. The true share with any hit is near 18%.
CtBP-E1A blk = CtBP/E1A binding inhibition. AlphaScreen GST-E1A/His-CtBP binding, 1536-well; active compounds read low. activity change, % (test concentration not listed). actives 0.49% (n = 340,000); in the data active = activity change below about -65%; inconclusive = mostly about -30% to -63%
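In 5 uL wells, 23 nL compound meets equimolar GST-E1A and His-CtBP (5X stock 125 nM each) for 2 h, 37 °C. Beads (5X, 50 ug/mL) then 1 h, 37 °C, dark.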
TDP1 cell CPT = growth inhibition of DT40 Tdp1-/-;hTDP1 cells with camptothecin (screen for TDP1 inhibitors); chicken DT40 Tdp1-/-;hTDP1 cells + 20 nM CPT, ATP luminescence, 48 h; Potency, µM (doses to about 46.2 µM), inactives show top-dose activity change, negative = growth inhibition, actives largely listed as inhibitors; actives 12% (n = 420,000); AID 686979; note: potency is the fitted concentration of half-maximal effect; nearly all actives have a fitted effect of over 55% in size
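Chicken DT40 Tdp1-/- cells complemented with human TDP1, 400 cells/well, exposed to compounds plus 20 nM camptothecin for at least 48 h at 37 C; viability read as ATP content by CellTiter-Glo luminescence.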
Six1-Eya2 blk = Six1/Eya2 interaction inhibition | AID 651725 | activity change, % (concentration not given with the values) | Q15475+O00167 | AlphaScreen GST-Six1/His-Eya2 binding, biochemical; active compounds read low | actives 0.56% (n = 360,000); in the data active = activity change below about -65%; inconclusive = mostly about -30% to -63%
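GST-Six1 + His-Eya2 (5X stock: 250/500 nM); Tris pH 8.0, 300 mM NaCl, 0.05% BSA, 0.02% Tween 20; GSH donor/Ni acceptor beads; 1 h 37 °C dark; AlphaScreen readout.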
IL1B secr inh = inhibitors of inflammasome signaling (IL-1 beta secretion) | THP-1 LPS/ATP IL-1B secretion, AlphaLISA, 16 h; active compounds read low | activity change, % at 57.5 µM | actives 4.7% (n = 360,000); in the data active = activity change below about -50%; inconclusive = mostly about -30% to -49%
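THP-1 cells pretreated 1 hr with compounds (up to 57.5 uM final), then stimulated with LPS (250 ng/mL final) plus ATP (1.25 mM final); secreted IL-1B measured by AlphaLISA after 16 hr, decreased signal indicating inhibition.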
TDP1 inh = blocks human tyrosyl-DNA phosphodiesterase 1; actives 0.28% (n = 350,000); recombinant TDP1, AlphaScreen DNA substrate cleavage; Potency, µM (titrated, usually from 130 µM), without a hit: top-dose activity change, negative = inhibition, hits mostly inhibitors; Q9NUW8; AID 485290; note: potency is the fitted concentration of half-maximal effect; nearly all actives have a fitted effect of over 40% in size
Target sequence (Q9NUW8 whole entry, looked up): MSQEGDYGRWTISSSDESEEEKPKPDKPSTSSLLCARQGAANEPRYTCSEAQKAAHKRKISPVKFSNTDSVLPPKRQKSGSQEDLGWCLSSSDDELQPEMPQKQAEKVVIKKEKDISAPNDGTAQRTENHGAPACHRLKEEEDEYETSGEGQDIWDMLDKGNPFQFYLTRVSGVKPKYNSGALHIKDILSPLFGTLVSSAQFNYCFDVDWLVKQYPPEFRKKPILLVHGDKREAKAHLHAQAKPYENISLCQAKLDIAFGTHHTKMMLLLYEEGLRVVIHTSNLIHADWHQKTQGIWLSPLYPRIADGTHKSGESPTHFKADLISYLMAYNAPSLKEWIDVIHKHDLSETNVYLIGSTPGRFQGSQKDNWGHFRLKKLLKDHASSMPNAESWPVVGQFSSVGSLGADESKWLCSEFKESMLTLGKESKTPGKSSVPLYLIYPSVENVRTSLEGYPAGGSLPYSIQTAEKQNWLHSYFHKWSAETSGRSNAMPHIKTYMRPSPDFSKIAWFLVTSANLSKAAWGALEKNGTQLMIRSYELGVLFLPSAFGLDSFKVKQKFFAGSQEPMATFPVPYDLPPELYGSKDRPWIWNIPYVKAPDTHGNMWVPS
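Enzyme-compound mixtures sat 15 min at room temperature, followed by a 5 min reaction with 15 nM final substrate and 10 min with AlphaScreen beads. Recombinant human Tdp1 was used at 1 nM final.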
DT40 TDP1 no CPT = qHTS for Inhibitors of human tyrosyl-DNA phosphodiesterase 1 (TDP1): qHTS in cells in absence of CPT; DT40 Tdp1-/- hTDP1 cells, no CPT, ATP luminescence, 48 h; Potency, µM (top dose mostly 46.2 µM), without a hit: at the top dose activity change, negative = growth inhibition, most hits filed as inhibitors; actives 15% (n = 420,000); AID 686978, 2013; note: potency is the fitted concentration of half-maximal effect; nearly all actives have a fitted effect of over 55% in size
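Camptothecin absent (DMSO only). Human TDP1-complemented DT40 knockout cells, 400 cells/well, 37 °C for minimum 48 hr; ATP measured via CellTiter-Glo, 30 min dark incubation, luminescence.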
* hit, by the source's call; ? = inconclusive; nt = no result given; [ ] = dose if it differs, or a comment. Unless noted, calls come from the whole dose curve; as a rule, active = well fitted curve in the direction sought with a large enough effect; inconclusive = small, poorly fitted or top-dose-only effect, or another doubt; inactive = no such curve, though single readings can be large; an effect the other way counts as inactive or inconclusive. % is set by controls: 0 for no effect and ±100 for the full control effect.

SMILES	CtBP-E1A blk	TDP1 cell CPT	Six1-Eya2 blk	IL1B secr inh	TDP1 inh	DT40 TDP1 no CPT
COc1ccc(-n2nc3c(c2NC(=O)C(C)Cl)CSC3)cc1 (configuration not stated)	nt	-14.4%	-1.0	-7.7	6.3%	-25.1%
CC1(C)CC(=O)c2c(noc2-c2ccccc2)C1	-6.8	-9.3%	17.9	-13.0	0.0%	?
CCC/C=C/c1ccc(CN2C(C)C(=O)N(Cc3cn(CCC4OCCO4)nn3)CCS2(=O)=O)cc1 (configuration not stated)	?	?	-5.0	9.7	nt	14.6µM*
COc1cc(Cl)ccc1OCc1cc(C(=O)N(C)Cc2cccc3cnccc23)no1	-1.8	14.6µM*	-7.9	-63.7*	4.8%	11.6µM*
Cc1cc([N+](=O)[O-])c(C)cc1-c1ccc(/C=N/NC(=O)c2cccnc2)o1	-4.2	16.4µM*	-9.4	-23.2	5.0%	16.4µM*
Cc1ccc(OCCC(=O)Nc2ccc(S(=O)(=O)N3CCCC3)cc2)cc1	-0.8	?	-1.1	?	-0.7%	14.6µM*
COc1cc(-c2nc3oc4ccccc4c(=O)c3c(=O)n2Cc2ccco2)cc(OC)c1OC	-5.2	18.4µM*	2.2	?	1.0%	20.6µM*
COc1cc(C(=O)NCC(c2cccs2)N2CCOCC2)cc(Br)c1OCc1ccccc1 (configuration not stated)	nt	9.2µM*	-3.4	-8.1	0.2%	9.2µM*
O=C(O)/C(=C\c1ccc(-c2ccc(F)cc2)o1)c1ccccc1	2.8	0.6%	-1.7	27.1	0.0%	-0.4%
COC(=O)[C@]12CCCCC=C1N(Cc1ccco1)C(=O)[C@H](CC(=O)NCC13CC4CC(CC(C4)C1)C3)C2	-22.4	?	-3.8	-16.0	nt	?
CC1(C)OC2OC(C(=O)N/N=C/c3cc(Br)ccc3O)C3OC(C)(C)OC3C2O1 (configuration not stated)	-89.7*	14.6µM*	-82.4*	0.0	2.7%	14.6µM*
COc1ccccc1C(=O)N/N=C/C(C)=C/c1ccccc1	5.0	1.5%	3.5	-7.4	nt	-12.3%
O=S(=O)(NCc1ccccn1)c1cccc2nsnc12	2.6	4.0%	1.5	22.0	2.3%	9.5%
COc1ccc(NC(=O)C2CCCN(S(=O)(=O)c3c(C)n[nH]c3C)C2)cc1OC (configuration not stated)	-4.6	-10.6%	-6.2	15.6	-2.7%	?
COc1ccc(C2(C)NC(=O)N(CC(=O)NCc3ccccc3F)C2=O)cc1 (configuration not stated)	19.2	2.0%	9.7	41.2	nt	2.2%
O=C(CCCN1C(=O)/C(=C\c2cccs2)SC1=S)Nc1ccc(O)cc1	1.4	25.9µM*	0.8	18.0	nt	?
O=C(CSc1nc(-c2ccco2)cc(C(F)(F)F)n1)NC1CCCC1	7.9	20.6µM*	2.3	-6.2	-2.5%	?
CN(C)c1ccc(/C=N/NC(=S)NCc2ccco2)cc1	-12.5	?	-17.4	-18.6	10.5%	18.4µM*
CC(=O)c1cccc(NC(=O)Cn2c(C)c3cnn(-c4ccccc4)c(=O)c3c2C)c1	nt	20.6µM*	nt	nt	7.6%	-19.3%
Cc1ccc(S(=O)(=O)NCC(c2ccc(N(C)C)cc2)N2CCc3ccccc32)cc1C (configuration not stated)	nt	?	nt	nt	13.8%	23.1µM*
CCC(Sc1nc2n[nH]c(C)c2c(=N)n1-c1cccc(Cl)c1C)C(=O)N(CC)CC (configuration not stated)	0.2	?	-1.5	-6.7	5.9%	?
CCc1nnc(NC(=O)C2CCN(C(=O)c3ccco3)CC2)s1	3.9	20.1%	11.7	20.0	nt	1.5%
O=C(Nc1cc(-c2ccccc2)[nH]n1)c1ccccc1F	2.5	-26.8%	-0.8	-57.3*	nt	?
COc1ccc(-c2n(CC(=O)OC3CC(C)CCC3C(C)C)c3ccccc3[n+]2C)cc1 (configuration not stated)	-0.1	0.461µM*	10.7	-200.7*	2.8%	0.411µM*
CC1C(=O)N(Cc2cn(CCC3OCCCO3)nn2)CCS(=O)(=O)N1Cc1ccc(-c2ccc(Cl)nc2)cc1 (configuration not stated)	3.1	?	2.5	19.6	nt	?
SMILES	CtBP-E1A blk	TDP1 cell CPT	Six1-Eya2 blk	IL1B secr inh	TDP1 inh	DT40 TDP1 no CPT
COc1ccc(OC)c(N(C(=O)c2snc(C(N)=O)c2N)C(C(=O)NCc2ccccc2)c2ccc(O)cc2)c1 (configuration not stated)	-29.7	?	1.1	-78.8*	nt	?
COc1ccc(Cl)cc1N1C(=O)CC(N2CCc3ccccc32)C1=O (configuration not stated)	-3.8	2.4%	-1.6	3.0	3.5%	-6.2%
COc1ccc(-c2nc(SCC(=O)NCCCc3ccccc3)n[nH]2)cc1	nt	16.4µM*	nt	nt	5.4%	20.6µM*
O=C(NCC(c1cccnc1)N1CCN(c2ccc(F)cc2)CC1)OCc1ccccc1 (configuration not stated)	2.6	?	2.0	-16.7	-3.9%	14.6µM*
CCOC(=O)c1ccc(NC(=O)c2nc[nH]c2C(=O)N2CCc3ccccc3C2)cc1	-2.4	11.6µM*	-0.8	-11.3	5.0%	13µM*
COc1ccc(-c2c(-c3cc(OC)cc(OC)c3)n(C)c3ccc(-c4ccc(N(C)C)nc4)cc23)cc1	-4.6	20.6µM*	-15.9	38.5	5.3%	18.4µM*
COc1ccccc1NC(=O)c1nc(S(=O)(=O)Cc2ccccc2)ncc1Cl	1.7	1.3µM*	3.9	-102.3*	4.6%	1.64µM*
COc1cc(OC)c([C@@H]2O[C@H](CO)[C@@H](O)[C@H](O)[C@H]2O)c(OC)c1	nt	nt	nt	nt	5.0%	nt
COc1ccc(-n2nc3c(c2NC(=O)CCl)CSC3)cc1	-14.3	2.59µM*	17.9	-106.9*	3.4%	2.31µM*
Fc1ccc(-c2csc(Nc3ccccn3)n2)c(F)c1	-0.3	?	-1.5	0.0	5.0%	?
CCOc1ccccc1NC(=O)CSC1=Nc2ccccc2C2=NC(CC(=O)NCc3ccc4c(c3)OCO4)C(=O)N12 (configuration not stated)	nt	?	nt	nt	-2.5%	23.1µM*
CC(=O)Nc1cccc(Oc2nc(-c3ccccn3)nc3ccccc23)c1	-5.2	?	-2.0	nt	7.0%	?
O=C1NC[C@H](CCCCN2C[C@H](Cc3ccc(O)cc3)N(CCc3ccc(O)cc3)C(=O)C2=O)N(CC2CCCCC2)C1=O	18.2	6.0%	13.0	4.2	nt	-7.7%
O=C(Nc1nc(=O)n(C(=O)C2CC2)s1)c1ccccc1	6.0	20.6µM*	0.0	?	7.4%	23.1µM*
c1ccc(-c2nnc(-c3ccccn3)s2)nc1	0.0	-23.3%	-7.8	-10.0	-6.2%	?
Fc1ccc(C2C3=C(Nc4ncnn42)c2ccccc2OC3c2ccncc2)cc1 (configuration not stated)	-0.9	-0.3%	-5.7	-55.3*	5.0%	?
